These results are taken from ChEMBL document CHEMBL5606460, “ASAP - DENV-2 NS2B-NS3 protease fluorescence single point” (2024).

Among all 2,000 compounds or so, about 110 (5.5%) showed an effect of 50% or more. Many of the other results were omitted from the sample, so strong results are more common in it than they were.

Usually inhibition stands for the change of the read-out against control, counted positive when it falls.

The target of this experiment is Genome polyprotein (dengue virus type 2) (UniProt P29990).
Where [1] appears, read: Thailand/16681/1984, Concentration 25.0 uM, Number of replicates 1.0.

With `N[C@H]1CC[C@H](NC(=O)[C@@H](NC(=O)OCc2ccccc2)c2ccc(OCc3ccccc3)cc2)C1`, the inhibition is -9.06% (Thailand/16681/1984, Concentration 49.5 uM, Number of replicates 2.0, Standard deviation 0.9979193615621401 %); -6.13% (Thailand/16681/1984, Concentration 49.5 uM, Number of replicates 2.0, Standard deviation 5.780389191288721 %); -6.77% (Thailand/16681/1984, Concentration 99.01 uM, Number of replicates 2.0, Standard deviation 0.21863424783935215 %); -4.83% (Thailand/16681/1984, Concentration 99.01 uM, Number of replicates 2.0, Standard deviation 4.8738871027899835 %); 3.56% (Thailand/16681/1984, Concentration 198.0 uM, Number of replicates 2.0, Standard deviation 0.20009536646595624 %); 6.71% (Thailand/16681/1984, Concentration 198.0 uM, Number of replicates 2.0, Standard deviation 2.9330264990309507 %).

As for `Cn1cc(NC(=O)c2ccccc2C(F)(F)F)c(-c2ccc(O)cc2)n1`, the inhibition (Thailand/16681/1984, Concentration 49.5 uM, Number of replicates 2.0, Standard deviation 1.4149767575059302 %) is -3.58%; the inhibition (Thailand/16681/1984, Concentration 99.01 uM, Number of replicates 2.0, Standard deviation 0.6191126751592 %) is -2.21%; the inhibition (Thailand/16681/1984, Concentration 198.0 uM, Number of replicates 2.0, Standard deviation 0.2617465963559337 %) was -3.21%.

`O=C1C[C@@H](NS(=O)(=O)c2ccc(Oc3ccccc3Cl)cc2)CCN1`: the inhibition was -5.52% (Thailand/16681/1984, Concentration 49.5 uM, Number of replicates 2.0, Standard deviation 1.1905021365747266 %); -3.29% (Thailand/16681/1984, Concentration 99.01 uM, Number of replicates 2.0, Standard deviation 1.0784606403673063 %); -1% (Thailand/16681/1984, Concentration 198.0 uM, Number of replicates 2.0, Standard deviation 1.453680839379123 %).

For `O=C1NCC[C@@H]1CNS(=O)(=O)c1ccc(Oc2ccccc2Cl)cc1`, the inhibition is, setting by setting: (Thailand/16681/1984, Concentration 49.5 uM, Number of replicates 2.0, Standard deviation 4.002985951466216 %) -0.264%; (Thailand/16681/1984, Concentration 99.01 uM, Number of replicates 2.0, Standard deviation 4.526482853100752 %) 0.42%; (Thailand/16681/1984, Concentration 198.0 uM, Number of replicates 2.0, Standard deviation 4.411103663666057 %) 2.4%.

With `O=C1NCCC[C@@H]1CNS(=O)(=O)c1ccc(Oc2ccccc2Cl)cc1`, the inhibition (Thailand/16681/1984, Concentration 49.5 uM, Number of replicates 2.0, Standard deviation 0.9940716071741866 %) was -2.68%; the inhibition (Thailand/16681/1984, Concentration 99.01 uM, Number of replicates 2.0, Standard deviation 0.27557480876496404 %) is -0.801%; the inhibition (Thailand/16681/1984, Concentration 198.0 uM, Number of replicates 2.0, Standard deviation 0.9840594547230297 %) amounted to 1.79%.

`O=C(NCC1CC1)c1cc(Cl)ccc1NS(=O)(=O)c1ccc(Oc2ccccc2Cl)cc1`: the inhibition stood at 77.8% (Thailand/16681/1984, Concentration 49.5 uM, Number of replicates 2.0, Standard deviation 0.6779748794958176 %); 88.2% (Thailand/16681/1984, Concentration 99.01 uM, Number of replicates 2.0, Standard deviation 0.21598068225710626 %); 87% (Thailand/16681/1984, Concentration 198.0 uM, Number of replicates 2.0, Standard deviation 0.009057863507173258 %).

Regarding `O=C1C[C@@H](CNC(=O)c2cc(Cl)ccc2NS(=O)(=O)c2ccc(Oc3ccccc3Cl)cc2)CN1`, the inhibition came out at 12.4% (Thailand/16681/1984, Concentration 49.5 uM, Number of replicates 2.0, Standard deviation 1.683767946709369 %); 57.2% (Thailand/16681/1984, Concentration 99.01 uM, Number of replicates 2.0, Standard deviation 0.12281254481286434 %); 53.6% (Thailand/16681/1984, Concentration 198.0 uM, Number of replicates 2.0, Standard deviation 0.21046989752060982 %).

As for `O=C(N[C@H]1CCNC1=O)c1cc(Cl)ccc1NS(=O)(=O)c1ccc(Oc2ccccc2Cl)cc1`, the inhibition by setting is: (Thailand/16681/1984, Concentration 49.5 uM, Number of replicates 2.0, Standard deviation 0.36576586141779044 %) 30.3%; (Thailand/16681/1984, Concentration 99.01 uM, Number of replicates 2.0, Standard deviation 0.2318278972972024 %) 51.8%; (Thailand/16681/1984, Concentration 198.0 uM, Number of replicates 2.0, Standard deviation 0.7755829345495912 %) 18.9%.

In the case of `O=C(NC[C@H]1CCCO1)c1cc(Cl)ccc1NS(=O)(=O)c1ccc(Oc2ccccc2Cl)cc1`, the inhibition (Thailand/16681/1984, Concentration 49.5 uM, Number of replicates 2.0, Standard deviation 0.11391652520397291 %) was found to be 86.2%; the inhibition (Thailand/16681/1984, Concentration 99.01 uM, Number of replicates 2.0, Standard deviation 0.06140357500812747 %) was 84.7%; the inhibition (Thailand/16681/1984, Concentration 198.0 uM, Number of replicates 2.0, Standard deviation 0.13037604965923533 %) was 79.4%.

For the compound `C[C@H](NC(=O)C1CCN(c2ccc(C=O)cc2)CC1)c1ccc(Br)cc1`, the inhibition under setting [1] was determined as 12.7%.

As for `O=C(N[C@@H](C(=O)NC1CCNCC1)c1ccc(OCc2ccccc2)cc1)OCc1ccccc1`, the inhibition (Thailand/16681/1984, Concentration 49.5 uM, Number of replicates 2.0, Standard deviation 0.04752487067458113 %) is -0.225%; the inhibition (Thailand/16681/1984, Concentration 99.01 uM, Number of replicates 2.0, Standard deviation 0.6611370067327399 %) is -0.49%; the inhibition (Thailand/16681/1984, Concentration 198.0 uM, Number of replicates 2.0, Standard deviation 1.22541945186685 %) came out at 2.06%.

Turning to `CNc1ccccc1C(=O)Nc1cccc2c(CO)cc(C)nc12`, the inhibition (Thailand/16681/1984, Concentration 49.95 uM, Number of replicates 2.0, Standard deviation 1.7606224720878931 %) is -0.213% and the inhibition (Thailand/16681/1984, Concentration 99.9 uM, Number of replicates 2.0, Standard deviation 1.1796035516056886 %) was 2.15%.

Regarding `Cc1cc(N)c2cccc(F)c2n1`, the inhibition reads like this: (Thailand/16681/1984, Concentration 49.95 uM, Number of replicates 2.0, Standard deviation 2.207074007413848 %) -9.77%; (Thailand/16681/1984, Concentration 99.9 uM, Number of replicates 2.0, Standard deviation 2.035147234269057 %) -9.31%.

Regarding `Cn1cc(NC(=O)c2ccccc2C(F)(F)F)c(-c2ccc(N)nc2)n1`, the inhibition (Thailand/16681/1984, Concentration 49.5 uM, Number of replicates 2.0, Standard deviation 0.02318042950620363 %) is -3.62%; the inhibition (Thailand/16681/1984, Concentration 99.01 uM, Number of replicates 2.0, Standard deviation 0.5795125921164253 %) is -3.54%; the inhibition (Thailand/16681/1984, Concentration 198.0 uM, Number of replicates 2.0, Standard deviation 2.685074924440845 %) was -2.16%.

With `O=C(c1ccc2c(c1)B(O)OC2)N1CCN[C@H](c2ccc(Cl)cc2)C1`, the inhibition reads like this: (Thailand/16681/1984, Concentration 49.5 uM, Number of replicates 2.0, Standard deviation 1.1051975895382533 %) -1.33%; (Thailand/16681/1984, Concentration 99.01 uM, Number of replicates 2.0, Standard deviation 0.5109273627094355 %) -1.22%; (Thailand/16681/1984, Concentration 198.0 uM, Number of replicates 2.0, Standard deviation 0.04393612974415127 %) -0.309%.

Consider `Cc1n[nH]cc1-c1ccccc1C(=O)Nc1cnn(C)c1`, for which the inhibition was -4.22% (Thailand/16681/1984, Concentration 49.5 uM, Number of replicates 2.0, Standard deviation 1.4825862030761958 %); -5.61% (Thailand/16681/1984, Concentration 99.01 uM, Number of replicates 2.0, Standard deviation 3.6856999240165664 %); -5.61% (Thailand/16681/1984, Concentration 198.0 uM, Number of replicates 2.0, Standard deviation 2.662860479629087 %).

With `Cc1ccc(NC(=O)C2CCN(c3ccc(C=O)cc3)CC2)cc1Br`, the inhibition under setting [1] was found to be 8.71%.
